Shown are actives, neighbours in structure and some others; about 1.6% of the full set was active somewhere.
KCNQ2 enhance = potentiators of rat KCNQ2 potassium channel. Potassium voltage-gated channel subfamily KQT member 2 (Rattus norvegicus), O88943. CHO-K1 KCNQ2, FluxOR thallium flux fluorescence; active compounds read high. B-score at 10 µM. 0.54% of 310,000 active;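 active = fluorescence ratio B-score at least 3 SD of library B-scores, with initial fluorescence B-score within 3 of them, cut at about 5.3 in these data; same plate scores as AID 2156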;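 also: B-score of peak minus minimum over baseline fluorescence ratio after K+ and Tl+ stimulus; positive B-score means potentiation of KCNQ2 with more thallium influx and brighter signal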
Target sequence (O88943 whole entry, looked up): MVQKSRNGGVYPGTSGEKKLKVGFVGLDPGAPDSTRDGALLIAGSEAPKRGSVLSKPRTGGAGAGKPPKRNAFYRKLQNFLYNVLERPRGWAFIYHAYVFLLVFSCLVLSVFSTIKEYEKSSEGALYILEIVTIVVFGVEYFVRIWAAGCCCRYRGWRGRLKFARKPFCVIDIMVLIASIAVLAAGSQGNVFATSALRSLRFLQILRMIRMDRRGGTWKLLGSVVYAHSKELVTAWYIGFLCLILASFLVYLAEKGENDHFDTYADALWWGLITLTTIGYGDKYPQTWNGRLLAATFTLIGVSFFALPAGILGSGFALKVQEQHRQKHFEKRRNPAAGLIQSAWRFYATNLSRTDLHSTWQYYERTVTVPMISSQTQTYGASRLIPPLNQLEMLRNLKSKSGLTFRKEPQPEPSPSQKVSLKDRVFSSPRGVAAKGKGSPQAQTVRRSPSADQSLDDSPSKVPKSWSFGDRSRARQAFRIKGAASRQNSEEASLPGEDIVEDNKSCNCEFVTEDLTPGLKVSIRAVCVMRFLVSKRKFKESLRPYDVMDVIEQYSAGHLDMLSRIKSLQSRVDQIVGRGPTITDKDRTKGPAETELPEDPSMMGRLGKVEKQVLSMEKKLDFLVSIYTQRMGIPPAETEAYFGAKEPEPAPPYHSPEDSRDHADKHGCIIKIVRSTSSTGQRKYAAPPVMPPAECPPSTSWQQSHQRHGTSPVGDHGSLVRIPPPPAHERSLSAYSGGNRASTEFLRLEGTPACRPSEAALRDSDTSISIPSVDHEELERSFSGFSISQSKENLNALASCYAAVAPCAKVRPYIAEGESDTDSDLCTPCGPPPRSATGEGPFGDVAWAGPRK
KCNQ2 inh = rat KCNQ2 potassium channel inhibitors, primary screen, cell-based, CHO-K1, FluxOR thallium flux, B-score | AID 2156, 2009 | B-score at 10 µM | 20 min; active compounds read low | 1.1% of 310,000 active;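 active = fluorescence ratio B-score at most minus 3 library SDs, with starting brightness B-score within 2 library SDs, cut at about -5.5 in these data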
Starred values were filed as active, the others as inactive.

`Cc1cccc(N2CCN(C(=O)C3(S(=O)(=O)c4ccc(Cl)cc4)CC3)CC2)c1C` gave KCNQ2 enhance -6.2 and KCNQ2 inh -6.2*.
Screening Cc1csc(=O)n1CCC(=O)OCC(=O)N(CC(C)C)c1c(N)n(Cc2ccccc2)c(=O)[nH]c1=O returned KCNQ2 enhance 2 and KCNQ2 inh inactive.
CC(=O)Nc1ccc(NC2CCCCC2NS(=O)(=O)c2ccccc2)cc1 (stereo not drawn) was read as KCNQ2 enhance 0.37 and KCNQ2 inh inactive.
COc1ccc(NC(=O)C(Sc2nnc(-c3ccncc3)n2-c2ccccc2C)c2ccccc2)cc1Cl (stereo not drawn) was read as KCNQ2 enhance -5.5 and KCNQ2 inh -5.5*.
For CCOC(=O)C(CCCOc1cccc(CC)c1)C(=O)OCC the results were KCNQ2 inh inactive.
O=C(CCSCc1ccccc1F)N1CCN(c2ccccn2)CC1 was read as KCNQ2 inh inactive.
Screening CCn1c(SCC(=O)NNC(=O)c2ccc(OC)cc2)nnc1-c1ccco1 returned KCNQ2 enhance 2.3 and KCNQ2 inh inactive.
`O=C(COC(=O)c1ccc(Cl)nc1)Nc1ccccc1OC(F)F` gave KCNQ2 enhance 0.53 and KCNQ2 inh inactive.
Screening CCCCCCCCCNC(=O)[C@H](NC(=O)COc1ccccc1)[C@@H]1NC(C(=O)OC)C(C)(C)S1 (stereo partly drawn) returned KCNQ2 enhance -6.3 and KCNQ2 inh -6.3*.
`COc1ccc2nc(SC(C(=O)c3ccccc3)c3ccccc3)nc(C)c2c1` (stereo not drawn) gave KCNQ2 enhance -5.6 and KCNQ2 inh -5.6*.
For CC1=C(C(=O)Nc2cccc(C)n2)C(c2ccc3c(c2)OCO3)C2=C(CC(c3ccco3)CC2=O)N1 (stereo not drawn) the results were KCNQ2 inh inactive.
CCOC(=O)/C(C(=O)Nc1ccc(Cl)cc1Cl)=C1/NC(C)(C)Cc2ccccc21 was read as KCNQ2 enhance -6.3 and KCNQ2 inh -6.3*.
`COc1ccccc1OCCNc1cc(N2CCCCC2)ccc1[N+](=O)[O-]` gave KCNQ2 inh inactive.
C[n+]1cc(C(=O)N2CCCCC2)ccc1/C=C/c1c[nH]c2ccccc12 was read as KCNQ2 inh inactive.
Brc1csc(/C=N/Nc2nc3ccccc3s2)c1 was read as KCNQ2 enhance 0.57 and KCNQ2 inh inactive.
For CCOP(=O)(OCC)C(NC(=O)/C=C/c1ccc(OC)cc1)c1ccccc1 (stereo not drawn) the results were KCNQ2 enhance 0.98 and KCNQ2 inh inactive.
O=C(CN(Cc1ccc(Br)cc1)S(=O)(=O)c1ccccc1)NCc1ccccn1 was read as KCNQ2 enhance -6.5 and KCNQ2 inh -6.5*.
Screening Cc1ccc(SC(=O)c2c([N+](=O)[O-])c(C)nn2C)cc1 returned KCNQ2 enhance -5.9 and KCNQ2 inh -5.9*.
Screening CC1(C)CC(c2nc(-c3ccc(Cl)cc3)cs2)CCS1 (stereo not drawn) returned KCNQ2 enhance -6.4 and KCNQ2 inh -6.4*.
`CCn1c(SCC(=O)NC2CCCc3ccccc32)nnc1-c1cccs1` (stereo not drawn) gave KCNQ2 inh inactive.
COc1nc(-c2ccc(Cl)cc2Cl)nc2ccccc12 was read as KCNQ2 enhance 0.05 and KCNQ2 inh inactive.
For CC(Sc1nnc(N)s1)C(=O)NC1CCCCC1C (stereo not drawn) the results were KCNQ2 inh inactive.
Screening O=C(OCC(=O)N1CCN(C(=O)c2ccco2)CC1)c1cc(-c2cccc(Br)c2)nc2ccccc12 returned KCNQ2 enhance -7 and KCNQ2 inh -7*.
For O=c1c2ccccc2nc(SCc2nc3ccccc3s2)n1Cc1ccco1 the results were KCNQ2 inh inactive.
For O=C(C1=C[C@@H](c2ccc(Br)cc2)C[C@@H](OCCCCO)O1)N1CCN(Cc2ccc3c(c2)OCO3)CC1 the results were KCNQ2 enhance -6.2 and KCNQ2 inh -6.2*.
For O=C(NCCc1cccc(Cl)c1)c1ccc(OC2CCN(Cc3ccccn3)CC2)cc1 the results were KCNQ2 inh inactive.
`COc1ccccc1CN(C)C(=O)C(c1ccccc1)c1ccccc1` gave KCNQ2 enhance -5.6 and KCNQ2 inh -5.6*.
`Cc1nc2sc3c(c2c(=O)[nH]1)CCCCC3` gave KCNQ2 inh inactive.
COc1cccc(N2C(=NC(=O)COc3ccccc3)SC3CS(=O)(=O)CC32)c1 (stereo not drawn) was read as KCNQ2 inh inactive.
Screening Cc1ccc(NC(=O)CSc2nc3ccccc3c(=O)n2CCCN2CCCCC2)cc1Cl returned KCNQ2 enhance -7.9 and KCNQ2 inh -7.9*.
NS(=O)(=O)c1ccc(CNC(=O)c2cc(=O)c3ccccc3o2)cc1 was read as KCNQ2 inh inactive.
For CNC(=S)N/N=C/C1=CCC2CC1C2(C)C (stereo not drawn) the results were KCNQ2 enhance 1.4 and KCNQ2 inh inactive.
O=C(Nc1nc2n(n1)C(c1ccccc1)CC(c1ccc(Cl)cc1)N2)c1ccco1 (stereo not drawn) was read as KCNQ2 enhance -7.2 and KCNQ2 inh -7.2*.
Screening COc1cc(/C=C(/C(=O)c2cccs2)c2nc3ccccc3[nH]2)cc(OC)c1O returned KCNQ2 enhance -6.1 and KCNQ2 inh -6.1*.
Screening O=C(NC(=S)Nc1nc2ccccc2s1)c1cccs1 returned KCNQ2 enhance 6.8* and KCNQ2 inh inactive.
CCCN1CCN(CCCNC(=O)c2ccc3c(=O)n(CCc4ccccc4)c(=O)[nH]c3c2)CC1 was read as KCNQ2 inh inactive.
For CN(C(=O)COC(=O)CNC(=O)c1ccccc1F)C1CCCCC1 the results were KCNQ2 inh inactive.
For Cc1ccc(NC(=O)c2ccc(NS(=O)(=O)c3ccc4[nH]c(=O)[nH]c4c3)cc2)nc1 the results were KCNQ2 enhance 0.38 and KCNQ2 inh inactive.
`Cc1cc(C)c(C(=O)OCC(=O)Nc2cccc(S(=O)(=O)N3CCCCC3)c2)c(C)c1` gave KCNQ2 enhance 0.91 and KCNQ2 inh inactive.
Screening Cc1ccc(CNC(=S)NC2CCC(C(C)(C)C)CC2)cc1 (stereo not drawn) returned KCNQ2 enhance -6.9 and KCNQ2 inh -6.9*.
For CCC1(CC)C(=O)C2=C3C1[C@H](C(=O)OC)C=C(C(=O)OC)C[C@H]3n1c(=O)n(C)c(=O)n1[C@H]2C (stereo partly drawn) the results were KCNQ2 enhance 0.19 and KCNQ2 inh inactive.
O=C(CCCN1CCOCC1)c1ccc2c(c1)OCCO2 was read as KCNQ2 enhance 0.39 and KCNQ2 inh inactive.
Screening Cc1cc(C)c2[nH]c(=O)c(C(c3nnnn3CC3CCCO3)N3CCCC(C)C3)cc2c1 (stereo not drawn) returned KCNQ2 enhance -5.6 and KCNQ2 inh -5.6*.
For O=C(C1=C[C@H](c2ccccc2)C[C@H](OCc2ccc(CO)cc2)O1)N1CCN(Cc2ccccc2)CC1 the results were KCNQ2 inh inactive.
For Cc1ccc(SCCNC(=O)/C=C/c2ccc([N+](=O)[O-])cc2)cc1 the results were KCNQ2 enhance 6.2* and KCNQ2 inh inactive.
For CN(C)c1ccc(/C=C/c2nc3ccccc3c(=O)n2CCO)cc1 the results were KCNQ2 enhance -6 and KCNQ2 inh -6*.
Screening CC(C)CCC1=NN(C(=O)c2ccco2)C(O)(C(F)(F)F)C1 (stereo not drawn) returned KCNQ2 inh inactive.
CCOC(=O)C1=C(C)N(c2ccccc2)C(=O)/C1=C\c1cccs1 was read as KCNQ2 inh inactive.
CC(=O)C1=C(C)NC(SCC(=O)c2ccc(F)cc2)=C(C#N)C1c1ccco1 (stereo not drawn) was read as KCNQ2 enhance 4.8 and KCNQ2 inh inactive.
`CCN1C(c2ccccc2)C(C)C(=O)C(C)C1c1ccccc1` (stereo not drawn) gave KCNQ2 enhance -8.4 and KCNQ2 inh -8.4*.
`COc1cccc(CNC23CC4CC(CC(C4)C2)C3)c1OCc1ccccc1` gave KCNQ2 inh inactive.

High-throughput results as filed in PubChem BioAssay.
